The test relates to HepG2. Briefly: GSK_TCMDC: Percent inhibition of human HepG2 cell line. Test compounds present at 10uM. It counts as functional.
Usually Inhibition stands for the share of the control response that was lost under treatment. Read a low Inhibition as a weak effect. In turn, `Fc1ccc2[nH]c(-c3cccc(-c4cccc(CN5CCN(c6cnccn6)CC5)c4)c3)nc2c1.O=C(O)C(F)(F)F` showed an Inhibition of 17%.

Molecule `CC(=O)Nc1cc(C(=O)Nc2cccc(-c3cccc(-c4nc5cccc(C)c5[nH]4)c3)c2)ccc1C` registered an Inhibition of 25%.

For `Cl.O=C(Nc1ccc(C(=O)OCC2CCCN3CCCCC23)cc1)c1ccc(Cl)c(Cl)c1` (centres undefined), the Inhibition is 20%.

On to `CS(=O)(=O)N1CC2(CCN(CCC(NC(=O)NCc3ccccc3Cl)c3ccc(Cl)c(Cl)c3)CC2)c2ccccc21` (centres undefined), for which the Inhibition worked out at 12%.
